{"source": "the OligoGym collection"}
{"molecular_target": "PAFAH1B2", "assay": "pooled miR-30 sensor sort-seq; sequence = guide strand", "settings": "shRNA"}
{"sequence": "TTCTGCTGTATTTTCGTGGTTA", "sensor-assay potency score (higher = more potent)": 0.637}
{"sequence": "TTCTTCTGCTGTATTTTCGTGG", "sensor-assay potency score (higher = more potent)": -0.326}
{"sequence": "TTGCTGCATTAACTGCACCATG", "sensor-assay potency score (higher = more potent)": -1.37}
{"sequence": "TTGTGCTGAGACATCCATCGGT", "sensor-assay potency score (higher = more potent)": 0.723}
{"sequence": "TTAGTCTCCACAAAACATGTCT", "sensor-assay potency score (higher = more potent)": -0.124}
{"sequence": "TTACAGTCCAAAACAAATCTGT", "sensor-assay potency score (higher = more potent)": 0.236}
{"sequence": "ATTTAAACAACAATCTTCCTTG", "sensor-assay potency score (higher = more potent)": 0.529}
{"sequence": "TACCCAGACAACAATGACCTTA", "sensor-assay potency score (higher = more potent)": -0.359}
{"sequence": "TAATATTCTCCAGTTCTCCATT", "sensor-assay potency score (higher = more potent)": -1.1}
{"molecular_target": "PAG1", "assay": "pooled miR-30 sensor sort-seq; sequence = guide strand", "settings": "shRNA"}
{"sequence": "TTGTTTTTGATAACTACCTTTC", "sensor-assay potency score (higher = more potent)": -0.868}
{"sequence": "TTTTCTTTTCTATATAGCGTTT", "sensor-assay potency score (higher = more potent)": -1.01}
{"sequence": "TAATATTTGAAAACTCTTGGGG", "sensor-assay potency score (higher = more potent)": 0.247}
{"sequence": "TAAACTGTAGCATTAGCTCAAG", "sensor-assay potency score (higher = more potent)": -0.488}
{"sequence": "TTGCAAAATAATGACAACCAAC", "sensor-assay potency score (higher = more potent)": -1.68}
{"sequence": "TTAAACTGTAGCATTAGCTCAA", "sensor-assay potency score (higher = more potent)": 0.54}
{"sequence": "TACATAATAGAACATATCCTAA", "sensor-assay potency score (higher = more potent)": -0.651}
{"sequence": "TTTTTTGTTTCTGTCCACCGAG", "sensor-assay potency score (higher = more potent)": -0.11}
{"sequence": "TTTTTGTTTCTGTCCACCGAGG", "sensor-assay potency score (higher = more potent)": -1.07}
{"sequence": "TAAATTTCACATAACCTGCTAT", "sensor-assay potency score (higher = more potent)": 0.485}
{"sequence": "TTACTGATGAGTACATAGCTGA", "sensor-assay potency score (higher = more potent)": -0.0368}
{"sequence": "TTCTTGTGTAGTTATCTGCCTA", "sensor-assay potency score (higher = more potent)": -0.676}
{"molecular_target": "PALB2", "assay": "pooled miR-30 sensor sort-seq; sequence = guide strand", "settings": "shRNA"}
{"sequence": "TACATGGCTCTTTACAACCGGC", "sensor-assay potency score (higher = more potent)": -0.961}
{"sequence": "TTAGGAATGTATCAACACCTTT", "sensor-assay potency score (higher = more potent)": -0.84}
{"sequence": "TTGAATAAATAATTTTTCGTGC", "sensor-assay potency score (higher = more potent)": -0.674}
{"sequence": "TTCCTGTGTATCTTCTACCAGG", "sensor-assay potency score (higher = more potent)": -0.953}
{"sequence": "TAAATTTTTACTTGCATCCTTA", "sensor-assay potency score (higher = more potent)": 0.122}
{"sequence": "TAACATAATATTCTGCAGGAAA", "sensor-assay potency score (higher = more potent)": -1.13}
{"sequence": "TATAGCTTTATTTACAAGGAGG", "sensor-assay potency score (higher = more potent)": -1.15}
{"sequence": "TTTGCTACTGATTTCTTCCTGT", "sensor-assay potency score (higher = more potent)": 0.661}
{"sequence": "TACAGCATCACACCCACGCTGA", "sensor-assay potency score (higher = more potent)": -0.615}
{"sequence": "TTGTTCTAACATAATATTCTGC", "sensor-assay potency score (higher = more potent)": -0.275}
{"sequence": "TTTGTATAGGTAATCCTCCTGG", "sensor-assay potency score (higher = more potent)": 0.029}
{"sequence": "TTCTTGAACTTGGTTGTCCTGT", "sensor-assay potency score (higher = more potent)": 0.276}
{"molecular_target": "PALM2-AKAP2", "assay": "pooled miR-30 sensor sort-seq; sequence = guide strand", "settings": "shRNA"}
{"sequence": "TTGAACAGGAGAAGACACCTGA", "sensor-assay potency score (higher = more potent)": 1.01}
{"sequence": "TTAGTCAGTGGCTTGTCTGAGT", "sensor-assay potency score (higher = more potent)": 0.113}
{"sequence": "TTGTTCTTTCTCATGCTCGTCA", "sensor-assay potency score (higher = more potent)": 0.379}
{"sequence": "TTGATTTGCTTGTAACATGTTT", "sensor-assay potency score (higher = more potent)": -0.674}
{"sequence": "TTTCTCATGCTCGTCATCCTCA", "sensor-assay potency score (higher = more potent)": 0.127}
{"sequence": "TTGTCAATCATGCTTGCGCGTT", "sensor-assay potency score (higher = more potent)": -1.12}
{"sequence": "TCTGGCAACATCATTATCCAGG", "sensor-assay potency score (higher = more potent)": -0.478}
